From ChEMBL document CHEMBL4513216, “Probing the Open Global Health Chemical Diversity Library for Multistage-Active Starting Points for Next-Generation Antimalarials” (ACS Infect Dis, 2020)
Screen size: about 69,000 compounds; about 8,600 (12%) showed an effect of 50% or more. The list comes from a sample in which strong results are over-represented; it also holds similar structures and randomly drawn compounds.

These compounds were tested on Plasmodium berghei (assay: Screen against P. berghei liver stage (PbLuc), transformed with Luciferase, at 10uM). Settings: tested at 10 uM.
Format: functional, HepG2

Compound	INHIBITION [%]
CC(=O)N1CCc2[nH]cnc2C12CCN(C(=O)Cc1ccccn1)CC2	8.31
Cc1nnc(NCC2(c3ccccc3)CC2)c(C#N)c1C	9.48
O=C(NCc1cc(F)cc(Br)c1)C1(O)CCSCC1	-26.2
Cc1cc(NC(=O)c2ccc(F)cc2F)n(C)n1	29.3
O=C1N[C@H]2OCCC[C@H]2[C@H](c2ccccc2C(=O)O)N1	-0.495
CCOc1ccc(N2CCCN=C2NC(=O)c2cccc(Cl)c2)cc1	23.5
CCS(=O)(=O)NCC1CCN(c2cnccn2)CC1	40
CC(C)(C)c1ncc(C(=O)NCCNC(=O)c2ccc(O)cc2)s1	29.2
COc1c(CNCCNC(=O)c2ccc(C)cc2)c(C(C)C)nn1C	-79.3
CCOC1COC2(CCN(S(=O)(=O)c3cccc(C)c3)CC2)C1 (centres undefined)	27.6
COCCNc1nc2c(c(NCCc3cccs3)n1)CCNCC2	28
O=C(C1CCOC1)N1CCc2ncc(CNc3ccccn3)n2CC1 (centres undefined)	41.5
C=c1nc(NC)sc1=C1NC(c2c(C)ncc3c2CCNC3)=NO1	39.3
COCC1COCCC12CCN(S(=O)(=O)c1cccnc1)CC2 (centres undefined)	36.5
Cc1cnn(CCNCc2csc(-c3ccsc3)n2)c1	-69.15
Cc1nc(-c2nnc[nH]2)sc1C(=O)N1CCCC1CC(C)(C)C (centres undefined)	-10.2
COc1ccc(CN(Cc2ccccn2)Cc2cncn2C)cc1	23.9
CCSCCC(=O)NCCn1nc2ccccn2c1=O	37.7
CC(C)CNC(=O)[C@H]1CCS(=O)(=O)[C@@H]2CN(Cc3cccnc3)C[C@H]12	12.5
COc1ccc(CN2CCOC(CCc3ccnc(N)c3)C2)cc1 (centres undefined)	87.1
Cc1csc(N2CCN(C3CCc4ccccc4C3)CC2)n1 (centres undefined)	53
Cn1cnc2cc(C(=O)NS(=O)(=O)CC3CCCC3)ccc21	-20.6
CCSc1ccccc1C(=O)NCC1CCN(Cc2ccsc2)CC1	13.6
O=C(N[C@@H]1CN(Cc2cccs2)[C@@H]2CCCO[C@@H]21)c1cscn1	-17.1
Cc1cccc(-n2cc3nc(N4CCC(C)CC4)[nH]cc-3c2=O)c1	23.4
CCOCCNc1nc(C2CCCC2)nc2c1cnn2C	2.3
CC(c1ccc(F)cc1F)N1CCN(CCN2CCCC2=O)CC1 (centres undefined)	63
COCCc1noc(CN2CCC(c3ccccc3C(=O)O)C2)n1 (centres undefined)	35.7
COCC1N(C(=O)N2CCOCC2)C2CCC1(O)CC2 (centres undefined)	33.6
